Screening results (PubChem BioAssay)
KCNQ2 inh = KCNQ2 (rat) channel inhibition; O88943; CHO-K1 KCNQ2, FluxOR thallium flux, 20 min; stronger effect = lower value; B-score at 10 µM; 310,000 tested, 1.1% active; AID 2156;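 active = fluorescence ratio B-score at most minus 3 library SDs, with starting brightness B-score within 2 library SDs, cut at about -5.5 in these data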
KCNQ2 pot = potentiators of rat KCNQ2 potassium channel; 310,000 tested, 0.54% active; O88943; CHO-K1 KCNQ2, FluxOR thallium flux fluorescence; stronger effect = higher value; B-score at 10 µM; AID 2239;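 active = fluorescence ratio B-score at least 3 SD of library B-scores, with initial fluorescence B-score within 3 of them, cut at about 5.3 in these data; same plate scores as AID 2156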;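 note: B-score of peak minus minimum over baseline fluorescence ratio after K+ and Tl+ stimulus; positive B-score means potentiation of KCNQ2 with more thallium influx and brighter signal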
KCNQ2 inh conf = rat KCNQ2 channel inhibition, confirmatory screen; activity change, negative = inhibition, % at 10 µM; shares compounds with KCNQ2 inh; KCNQ2-expressing cells, thallium flux; stronger effect = lower value; AID 493025; 1,000 tested, 57% active;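 note: 0% = vehicle wells and values are ratio percent relative to vehicle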
KCNQ1 spec = KCNQ2 inhibitor that also affects human KCNQ1 channel; shares compounds with KCNQ2 inh; KCNQ1-expressing cells, FluxOR thallium flux fluorescence; stronger effect = lower value; activity change, negative = inhibition, % at 10 µM; 1,000 tested, 15% active; AID 493026;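 active = activity change at least 3 SD of negative controls below their mean in both duplicate wells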;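 note: CHO cells stably transfected with KCNQ1 and depolarized by potassium stimulus; peak minus minimum fluorescence over baseline after thallium addition; 0% = vehicle negative control and -100% = blank without thallium stimulus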
Target sequence (P51787 whole entry, looked up): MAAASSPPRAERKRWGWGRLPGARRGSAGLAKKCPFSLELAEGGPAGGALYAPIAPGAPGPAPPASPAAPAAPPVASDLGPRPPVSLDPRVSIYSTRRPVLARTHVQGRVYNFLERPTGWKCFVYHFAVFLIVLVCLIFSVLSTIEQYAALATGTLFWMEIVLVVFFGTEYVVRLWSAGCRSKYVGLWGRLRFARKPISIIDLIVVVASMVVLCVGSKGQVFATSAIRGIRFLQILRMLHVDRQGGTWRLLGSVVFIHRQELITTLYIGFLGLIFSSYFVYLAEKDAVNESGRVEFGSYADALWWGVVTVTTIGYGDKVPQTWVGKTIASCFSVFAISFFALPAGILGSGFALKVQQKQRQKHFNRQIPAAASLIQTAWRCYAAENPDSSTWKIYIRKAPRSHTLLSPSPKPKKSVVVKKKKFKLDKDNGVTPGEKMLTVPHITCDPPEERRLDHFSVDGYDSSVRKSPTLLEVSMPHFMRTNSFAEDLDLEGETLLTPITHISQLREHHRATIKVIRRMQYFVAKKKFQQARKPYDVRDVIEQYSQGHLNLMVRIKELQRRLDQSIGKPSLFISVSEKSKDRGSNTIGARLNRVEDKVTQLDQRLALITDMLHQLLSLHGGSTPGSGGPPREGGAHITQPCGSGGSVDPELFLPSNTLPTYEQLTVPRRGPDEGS
CHO Tl ctr = counter-screen for KCNQ2 inhibitors: effect in parental CHO cells. 1,000 tested, 14% active. activity change, % at 10 µM. thallium flux counter-screen; stronger effect = lower value. shares compounds with KCNQ2 inh. AID 493029;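 note: 0% = vehicle negative controls with stimulus buffer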
KCNQ2 inh confirm = confirmation of rat KCNQ2 potassium channel inhibitors; calls only at 10 µM; KCNQ2-expressing cells, automated patch clamp current; 550 tested, 49% active; AID 588531; shares compounds with KCNQ2 inh
Active calls of the source: *; i = inactive; . = not tested or not shown; + = active, no number. Hits are enriched below; roughly 1.6% of the tested compounds scored in any of these assays. Unless noted, the rule behind the calls is not given here.

SMILES	KCNQ2 inh	KCNQ2 pot	KCNQ2 inh conf	KCNQ1 spec	CHO Tl ctr	others
O=C(Nc1c(-c2ccccc2)nc2ccccn12)c1ccco1	i	0.57	.	.	.
COc1ccc(C(=O)CC(Nc2ccc([N+](=O)[O-])cc2)c2ccc(Cl)cc2)cc1 (configuration not stated)	-8.1*	-8.1	i	i	i
O=C(COC(=O)c1ccccc1)Nc1cc(Cl)ccc1Oc1ccccc1	i	.	.	.	.
COc1ccc([N+](=O)[O-])cc1N/C(=N/S(=O)(=O)c1ccccc1)c1ccccc1	i	.	.	.	.
CN(C(=O)COc1ccc(Cl)cc1Br)C1CCCCC1	-7.8*	-7.8	-30%*	i	i	KCNQ2 inh confirm=+
Cc1ccnc(NC(=O)CCC(=O)N(CC(=O)NC2CCCCC2)Cc2cccs2)c1	i	.	.	.	.
CCOC(=O)CSc1nnc(CNc2ccc(Cl)cc2)n1-c1ccccc1	-8.9*	-8.9	i	i	i
CC1(C)CC(=O)C(C(c2ccncc2)C2C(=O)CC(C)(C)CC2=O)C(=O)C1	i	.	.	.	.
O=C1[C@H]2[C@@H](C(=O)N1c1cccc3ccccc13)C1(C(=O)c3ccccc3C1=O)N1CCC[C@@H]21	i	0.13	.	.	.
CCCCOC(=O)Cn1c(=N)n(CCN2CCOCC2)c2ccccc21	i	.	.	.	.
CC(C)CN(CCOc1cccc(N2C(=O)C3=C(CCCC3)C2=O)c1)CC(C)C	i	.	.	.	.
O=C(Nc1nc2c(ccc3ccccc32)s1)c1cc([N+](=O)[O-])ccc1N1CCOCC1	-9.6*	-9.6	-25%*	i	i	KCNQ2 inh confirm=i
COc1ccc(N2C(C(C)=O)=NN(c3ccccc3)C2c2cccs2)cc1 (configuration not stated)	-7.2*	-7.2	-32%*	-37%*	-25%*	KCNQ2 inh confirm=i
COC(=O)CCC(=O)Nc1cccc(Br)c1	i	.	.	.	.
O=C(Nc1cccc(NC(=O)c2ccco2)c1)c1cccc(Br)c1	i	1.4	.	.	.
COc1cccc(-c2nc(CS(=O)(=O)CC(=O)NC3CCCc4ccccc43)c(C)o2)c1 (configuration not stated)	-10*	-10	-32%*	i	i	KCNQ2 inh confirm=+
S=C(Nc1ccc(Cl)cc1Cl)NC1CCN(Cc2ccccc2)CC1	i	0.91	.	.	.
Cc1nc2c(-c3ccccc3)c(C)nn2c(N)c1-c1ccccc1	-7.5*	-7.5	-34%*	i	i	KCNQ2 inh confirm=i
Cc1ccccc1OCC(=O)Nc1cc(Cl)ccc1Oc1ccccc1	-7.4*	-7.4	-26%*	i	i	KCNQ2 inh confirm=i
O=C(Nc1ncc([N+](=O)[O-])s1)c1cccc([N+](=O)[O-])c1	i	1.9	.	.	.
CC(C)(C)OC(=O)N1CCN(c2ccc([N+](=O)[O-])cc2)CC1	i	.	.	.	.
CC(C)CCc1noc(CN(CC2CCC2)CC2CCCO2)n1 (configuration not stated)	i	.	.	.	.
COc1cc(SC)ccc1C(=O)OCC(=O)N1CCN(C(C)=O)CC1	i	0.18	.	.	.
C/C=C/c1ccc(OCC(=O)NCc2ccccc2OC)c(OC)c1	-6.7*	-6.7	i	i	i
O=C(Nc1c2c(nn1-c1cccc(Cl)c1)CS(=O)(=O)C2)c1ccc2c(c1)OCO2	i	1.5	.	.	.
SMILES	KCNQ2 inh	KCNQ2 pot	KCNQ2 inh conf	KCNQ1 spec	CHO Tl ctr	others
COc1ccc(C(=O)N2CCCCCC2)cc1S(=O)(=O)N1CCOCC1	i	0.42	.	.	.
CN(C)c1ccc(/C=N/NC(N)=S)cc1[N+](=O)[O-]	i	0.32	.	.	.
C=C(C)C(=O)Nc1cccc(C2=NOC3(C2)C[C@@H](C(N)=O)N(C(=O)c2cc([N+](=O)[O-])cc([N+](=O)[O-])c2C)C3)c1 (some centres not stated)	i	0.89	.	.	.
CCCNS(=O)(=O)c1ccc(OCC(=O)Nc2ccc3c(c2)OCCO3)c(C)c1	i	0.06	.	.	.
COC(=O)CNC(=O)COC(=O)c1ccc(OC)c([N+](=O)[O-])c1	i	.	.	.	.
Cc1cccc(N2C(=O)/C(=C\c3ccc(C(=O)O)cc3)c3ccccc3C2=O)c1	-9.1*	-9.1	-20%*	i	i	KCNQ2 inh confirm=i
CCN(CC)C(=O)c1cc2c(=O)c3cc(Cl)ccc3oc2nc1C	-7.4*	-7.4	-28%*	i	i	KCNQ2 inh confirm=+
CCn1c(SCC(O)c2ccccc2)nnc1-c1ccccc1 (configuration not stated)	i	0.68	.	.	.
CCc1ccc(-c2cc(C)no2)cc1S(=O)(=O)N1CCCN(Cc2ccc(F)cc2)C1	i	0.02	.	.	.
